The values below come from ChEMBL document CHEMBL4513216, “Probing the Open Global Health Chemical Diversity Library for Multistage-Active Starting Points for Next-Generation Antimalarials” (ACS Infect Dis, 2020).

In all, about 68,000 compounds went through this assay and about 2,700 (4%) showed an effect of 50% or more. This is one part of a sample in which strong results are shown more often than they occur.

The test system of this test is Plasmodium berghei. Kind of test: Screen against P. berghei liver stage (PbLuc), transformed with Luciferase, at 2uM. It counts as functional, HepG2. The settings on record: tested at 2 uM.
Turning to `O=C(C1CCOC1)N1CCN(Cc2ccc3c(c2)CCO3)CC1` (stereo unspecified), the INHIBITION stood at 47.87%.
In the case of `CCC(=O)N1CCC2(CC1)CC(N1CCOCC1)c1cc(C)ccc12` (stereo unspecified) it was 48.17%; in that of `CN(C)C(=O)NCC(=O)N1CCCC2(CCC(=O)N(CC3CC3)C2)C1` (stereo unspecified), 40.61%; in that of `Cc1nc(N2CCC3(CCCNC3=O)C2)nc2c1CCCC2` (stereo unspecified), 62%.
Under `CCCS(=O)(=O)N1CCCC1c1cccc(N(C)C)c1` (stereo unspecified) stands -46.3%; under `CNC(=O)c1cc(C)nc(C2(C)CCCN2c2cc(C)ncn2)n1` (stereo unspecified), -4.78%; under `COc1ccc(CN2CC(O)CN(C(=O)c3ccccc3)CC2=O)cc1` (stereo unspecified), -21.31%.
For the molecule `N#Cc1ncn(CCC(=O)Nc2ccc(F)c(F)c2)n1`, the INHIBITION came to 57.92%.
In the case of `Cc1cnc(NC(=O)NC(CCO)c2cccs2)s1` (stereo unspecified) it was -11.51%; in that of `COCCC1(CNC(=O)NCC2CCC2)CCC1`, 29.43%; in that of `Cc1cc(N2CCCC2c2nc(C)cc(CCC(=O)O)n2)ncn1` (stereo unspecified), 27.81%.
Under `O=C(c1ccc2c(c1)OCCO2)N1CCCC(n2ccnc2)C1` (stereo unspecified) stands 78.98%; under `c1cncc(-c2noc(CN3CCOC(Cn4cccn4)C3)n2)c1` (stereo unspecified), -0.12%.
For `CC(C)NC(=O)c1nnn(-c2ccccc2)c1C1CC1`, the INHIBITION is 2.31%.
In the case of `Cc1csc(C(C)(C)NCCOc2ccc(CC#N)cc2)n1` it was 30.06%.
In the case of `CCC(O)CN1CCN(C(=O)C2(c3ccc(C)c(OC)c3)CC2)CC1` (stereo unspecified) it was -10.44%.
Under `COc1ccccc1CC(=O)N1CCCC(n2nc(C)cc2C)C1` (stereo unspecified) stands -7.5%; under `CN(CC(=O)N(CCC#N)c1ccccc1)C1CCc2ccccc21` (stereo unspecified), -25.33%; under `CCN1CCN(c2ccc(CNC(=O)c3ccc(Cl)o3)cn2)CC1`, 66.93%.
With `O=C(NCc1c(F)cccc1Cl)c1cc(CN2CCCC(O)C2)on1` (stereo unspecified), the INHIBITION is reported as 52.51%.
Under `Cc1ocnc1C(=O)N1CCN(CCOc2ccccc2)CC1` stands 41.86%; under `Cc1nc(CN(C)C(=O)c2ccc(Cn3cnnn3)cc2)cs1`, 21.57%; under `CCN1CCN(C(=O)c2nc(C)n(-c3ccccc3Cl)n2)CC1`, -18.67%.
Under `O=C(Cc1ccc(S(=O)(=O)C(F)F)cc1)N1CCC1` stands 17.61%; under `CC(=O)N1CCC2(CC1)COC(COCc1ccccn1)C2` (stereo unspecified), 53.55%.
Regarding `Cc1nc(CC(=O)N2CCN(CCOc3ccccc3)CC2)cs1`, the INHIBITION was 65.5%.
Under `Cn1ccc2c(C(=O)N3CCC(C(N)=O)CC3)cccc21` stands 40.31%; under `COCCN1C[C@@H]2[C@@H](OC)CCN(Cc3ccsc3)[C@@H]2C1`, 20.91%; under `COc1ccc(CN2CCC(CO)(Cc3ccc(Cl)cc3)CC2)c(O)c1`, 36.34%.
In the case of `Cn1nccc1C(=O)N1CCC(n2cc(-c3ccsc3)nn2)CC1` it was 15.68%; in that of `CN(CCc1ccccn1)C(=O)c1cnn(-c2ccccc2F)c1N`, 4%.
Under `Fc1cccc(CN2CCOC3(COCCN(CC4CC4)C3)C2)c1` (stereo unspecified) stands 3.11%; under `CC(C)n1nc(O)c2c1NC(=O)CSC2c1cnn(C)c1` (stereo unspecified), 6.9%; under `CCOc1ccc(S(=O)(=O)NCCCc2ccc(N(C)C)cc2)cc1F`, 51.71%.
On to `O=C(CCSc1ccccc1F)NCc1cccnc1`, for which the INHIBITION is -67.38%.
In the case of `Cc1ccc(NC(=O)Nc2c(O)c3ccccc3oc2=O)cc1C` it was 8.92%; in that of `CC(=O)c1cccc(NC(=O)Cn2cnc(-c3cccs3)cc2=O)c1`, 50.7%.
With `CCOc1ccc(CN2CCCC(c3cc4ncccc4[nH]3)C2)cc1` (stereo unspecified), the INHIBITION is -12.12%.
Turning to `CN1CCC2(COCCN(Cc3cccc(C#N)c3)C2)C1` (stereo unspecified), the INHIBITION is listed as 16.03%.
Under `CCS(=O)(=O)N1CCC(NC(=O)c2cc(C)ccc2O)CC1` stands -12.19%; under `Cc1ccc(C2COCCN2C(=O)c2ccsc2)o1` (stereo unspecified), 16.01%; under `CSC(C)CCN(Cc1ccccn1)Cc1sccc1C` (stereo unspecified), -22.06%.
As for `Cc1oc(NC(=O)C(C)N2CCN(CCO)CC2)c(C#N)c1C` (stereo unspecified), the INHIBITION was found to be 51.08%.
Take `Cc1ncsc1C(=O)N(C)CCc1ccncc1`: the INHIBITION was -3.38%.
Take `CCN1C[C@H]2CCN(C(=O)NC)CC[C@H]2S1(=O)=O`: the INHIBITION is recorded as -11.73%.
In the case of `Cc1cc(C(=O)N2CC[C@@]3(C[C@@H](NS(C)(=O)=O)CCO3)C2)no1` it was 19.51%; in that of `NC(=O)COc1ccc(C(=O)N2CCCC(n3ccnc3)C2)cc1` (stereo unspecified), -10.05%; in that of `Cc1ccc(NC2CCN(C(=O)c3sccc3C3CC3)CC2)nn1`, 3.38%.
In the case of `CCCSc1ncc(-c2nccn2CCC(N)=O)cn1` it was 60.13%; in that of `CC(C)N1CC(NC(=O)c2ccc(Cl)s2)CC1=O` (stereo unspecified), -28.5%.
In the case of `FC(F)(F)c1ccc2nc([C@H]3CCN(C4CCCCC4)C3)[nH]c2c1` it was -5.77%; in that of `Cc1cccc(CN2CC3(CCN(Cc4ccoc4)CC3)OCC2=O)n1`, 11.99%.
With `Cc1cc(C)cc(CNCCS(=O)(=O)N2CCOCC2)c1`, the INHIBITION is listed as -6.33%.
Under `O=C(NCc1cccnc1-n1cncn1)c1cc(Cl)ccn1` stands 34%.
Consider `Cc1cnc2c(S(=O)(=O)NC3CCS(=O)(=O)C3)cccc2c1` (stereo unspecified), for which the INHIBITION was -15.28%.
In the case of `CCn1ccc2ccnc(CC3CN(C(=O)Cn4ccnc4C)C3)c21` it was 2.78%; in that of `CS(=O)(=O)N1C[C@@H](Oc2ccccn2)[C@H]2OCCC[C@H]21`, 50.72%; in that of `CC(=O)c1cc(CC(=O)NCc2cccc(F)c2F)cs1`, 36.26%.
Under `Cc1cnn(CC2CCCN2C(=O)Cc2n[nH]c3ccccc23)c1` (stereo unspecified) stands 3.9%.
As to `CN(C)c1ccc(C(=O)N2CCCC(n3cccn3)C2)cn1` (stereo unspecified), the INHIBITION came to 39.54%.
Under `CCN1CCN(C2CCN(C(C(N)=O)c3ccccc3)CC2)C1=O` (stereo unspecified) stands -42.16%.
Under `Cc1n[nH]c(C2CN(CC(=O)NCCc3ccsc3)CCO2)n1` (stereo unspecified) stands 50.74%; under `Cn1cnc2c1CCN(Cc1cccc(C(N)=O)c1)C2`, 74.87%.
In the case of `CCC(CC)NC(=O)c1ccc2c(c1)C(c1nc[nH]n1)CN2S(C)(=O)=O` (stereo unspecified) it was 36.34%; in that of `CC(C)n1nccc1NC(=O)NCCc1nc2ccc(F)cc2n1C`, 2.9%.
Consider `Cc1nc(NCc2ccccc2)cc(C(C)Cn2nc(C)c(C)c2C)n1` (stereo unspecified), for which the INHIBITION was -30.88%.
Under `CC1=Nc2c(c(=O)[nH]n2C2CCCCC2)C(c2cccnc2)S1` (stereo unspecified) stands -30.12%.
In the case of `O=C(CS(=O)(=O)Cc1ccccc1)NCc1ccccc1F` it was 50.59%.
Under `Cc1occc1C(=O)N1CCCC2(CCN(CCN3CCCC3)C2=O)C1` (stereo unspecified) stands -15.36%.
With `CC(=O)N1CCC2(CC1)CN(CC1CC1)c1ccc(F)cc12`, the INHIBITION was -18.44%.
For the molecule `O=C(O)c1cc(NS(=O)(=O)c2ccccc2F)ccc1N1CCSCC1`, the INHIBITION stood at -21.39%.
In the case of `Cc1cc(C)nc(NC(C)Cc2cnccn2)n1` (stereo unspecified) it was 4.42%; in that of `CC(C)N(CCNC(=O)N1CCCC(N(C)C)C1)C1CC1` (stereo unspecified), 73.01%; in that of `c1ccc(C[C@H]2CN(Cc3nccs3)CC[C@@H]2OCC2CC2)cc1`, 41.79%.
Under `Cc1nc(C2(O)CCCNCC2)sc1CCOc1ccccc1Cl` (stereo unspecified) stands -16.62%; under `COCCn1ccc(=O)c(OCC(=O)Nc2ccc(OC)c(Cl)c2)c1C`, 30.58%.
For the molecule `COc1ccc(F)cc1C(=O)N(C)[C@@H]1CC[C@@H](O)[C@@H]1O`, the INHIBITION came to 16.87%.
Under `O=C(CCc1nc(Cl)n[nH]1)N1CCC2(CCCN(CC3CCC3)C2=O)C1` (stereo unspecified) stands 57.34%; under `O=C(O)c1sccc1Oc1ccc(NC(=O)C2CC2)cc1`, 19.62%; under `CS(=O)(=O)Cc1ccc(C(=O)N2CCCC(n3cncn3)C2)o1` (stereo unspecified), 12.7%.
On to `CCN(C(=O)c1cc2c([nH]c1=O)CCCC2=O)C1CCCCC1`, for which the INHIBITION turned out to be -58.06%.
Under `O=C(NC1CC1)c1cc(C2CCCN(Cc3ccccn3)C2)no1` (stereo unspecified) stands -15.37%; under `Cc1cc(C(F)(F)F)nn1C(C)C(=O)NN1CCN(C)CC1` (stereo unspecified), 32.88%; under `CNC(=O)c1cccnc1NCCOc1ccccc1`, -1.89%.
In the case of `Cc1ccc2nc(C)c(C)c(C(=O)NCCCn3ccnn3)c2c1` it was 56.21%; in that of `c1cnn(-c2ccc(CCNC3CCN(C4CC4)C3)cc2)c1` (stereo unspecified), 27.73%.
In the case of `CCN(Cc1cnn(C)c1)C[C@H]1CC[C@@H](Cc2ccc(CO)cc2)O1` it was 36.78%.
`Cc1nc(CO[C@@H]2CN(Cc3ccsc3)[C@@H]3COC[C@@H]32)cs1`: the INHIBITION is 24.43%.
Consider `CCO[C@H]1COC[C@@H]1NC(=O)c1c[nH]nc1C1CCCCC1`, for which the INHIBITION is listed as -73.93%.
In the case of `Cc1cc(C)n(C2CN(CC(O)c3ccc(C(F)(F)F)cc3)C2)n1` (stereo unspecified) it was 56.02%; in that of `COc1cccc(CN(C)Cc2[nH]c3ccccc3c2C)c1O`, 33.32%; in that of `CC(C)Nc1ncc(-c2csc(NC(=O)C[C@H]3COCCN3)n2)cn1`, 22.1%.
On to `N#Cc1cccc(CN2CCn3cc(Cn4cccn4)nc3C2)c1`, for which the INHIBITION was determined as 21.42%.
For the molecule `O=C(Nc1nncs1)C1CSCN1C(=O)C1CCCC1` (stereo unspecified), the INHIBITION is given as -67.78%.
In the case of `Cc1nn(C)c(N(C)C)c1CNCC(O)c1ccccc1F` (stereo unspecified) it was 49.9%; in that of `O=C(C1CCC2(CCN(c3nncs3)CC2)C1)N1CCCC1` (stereo unspecified), 58.08%.
In the case of `Fc1cccc(N2CCCC3(C2)CN(c2ncccn2)CCO3)c1` (stereo unspecified) it was 39.9%; in that of `N#Cc1cccc(CN2CC3(CCCCN3c3cccnc3)CC2=O)c1` (stereo unspecified), 12.57%; in that of `Cn1ccc(CN2CCCC23CCN(Cc2cccc(F)c2)CC3)n1`, 1.81%.
Under `Cc1cc(C)cc(-c2cc(C3CCOC3)c(C#N)c(N)n2)c1` (stereo unspecified) stands 59.27%; under `CN(C)CCNC(=O)c1cc(-c2cnc(N3CCCC3)nc2)cn1C`, 9.79%.
On to `CC(C)c1ccc(-n2cc(O)c(C(=O)N3CCC(C(N)=O)CC3)n2)cc1`, for which the INHIBITION is recorded as -40.06%.
For the molecule `O=c1c2cccc(C(F)(F)F)c2ncn1CCN1CCNCC1`, the INHIBITION is on record as 50.61%.
In the case of `O=C1OC2(CCN(C3CCCOC3)CC2)CN1CCc1ccccc1` (stereo unspecified) it was -1.27%; in that of `Cc1cc(=O)n(C)cc1NC(=O)CC1CCC1`, -54.44%; in that of `COc1ccccc1OCC(=O)NCC(O)(c1ccccc1)C1CC1` (stereo unspecified), 22.75%.
